Measured values published in PubChem BioAssay (NCI).
Compounds without any hit were thinned out: in the full panel of roughly 83,000, 20% have a hit.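 Compound tested at a single concentration for 48 hours in 96-well plates; a percent growth value below 10 was scored as active.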 Active and inactive are the calls of the source.

Key:
Assay in all cases: NCI-60 one-dose screen, 48 h (100 = growth as untreated, 0 = no growth, -100 = all killed)
Conditions in all cases: 10 µM unless noted
DU-145 prostate = tested on: DU-145 prostate
K-562 leukemia = tested on: K-562 leukemia
MALME-3M melanoma = tested on: MALME-3M melanoma
MDA-MB-231 breast = tested on: MDA-MB-231 breast
RXF 393 renal = tested on: RXF 393 renal
SF-268 CNS = tested on: SF-268 CNS
SF-295 CNS = tested on: SF-295 CNS
SF-539 CNS = tested on: SF-539 CNS
UACC-257 melanoma = tested on: UACC-257 melanoma
M14 melanoma = tested on: M14 melanoma
HCT-15 colon = tested on: HCT-15 colon
HT29 colon = tested on: HT29 colon
SNB-75 CNS = tested on: SNB-75 CNS
SNB-19 CNS = tested on: SNB-19 CNS
U251 CNS = tested on: U251 CNS
PC-3 prostate = tested on: PC-3 prostate
SK-MEL-5 melanoma = tested on: SK-MEL-5 melanoma
UACC-62 melanoma = tested on: UACC-62 melanoma
LOX IMVI melanoma = tested on: LOX IMVI melanoma
SK-MEL-28 melanoma = tested on: SK-MEL-28 melanoma

Measured: growth

O=C(CN1CCN(C(=O)c2ccco2)CC1)Nc1ccc(Cl)cc1C(=O)c1ccccc1Cl
inactive: DU-145 prostate 111% | K-562 leukemia 80.6% | MALME-3M melanoma 104% | MDA-MB-231 breast 49.2% | SF-268 CNS 90.7% | SF-295 CNS 109% | SF-539 CNS 99.8% | UACC-257 melanoma 86.2% | M14 melanoma 90.4% | HCT-15 colon 81.9% | HT29 colon 89.4% | SNB-75 CNS 67.8% | SNB-19 CNS 99.2% | U251 CNS 91.3% | PC-3 prostate 73.9% | SK-MEL-5 melanoma 51.1% | UACC-62 melanoma 58.5% | LOX IMVI melanoma 79.9% | SK-MEL-28 melanoma 110%
active: RXF 393 renal -11.8%

C/C(CC(C)(C)N1CC1)=N\NC(=O)Nc1cccc2ccccc12
inactive: DU-145 prostate 68.2% | K-562 leukemia 78.2% | MALME-3M melanoma 74.5% | MDA-MB-231 breast 58.3% | RXF 393 renal 39.2% | SF-268 CNS 52.9% | SF-295 CNS 67% | SF-539 CNS 70.3% | UACC-257 melanoma 86.4% | M14 melanoma 72.8% | HCT-15 colon 60.8% | HT29 colon 38.6% | SNB-75 CNS 58.8% | SNB-19 CNS 63.5% | U251 CNS 57.3% | PC-3 prostate 64.4% | SK-MEL-5 melanoma 72.3% | UACC-62 melanoma 68.4% | LOX IMVI melanoma 46.1% | SK-MEL-28 melanoma 102%

O=C([O][Hg][CH2]C1OCCOC1[CH2][Hg][O]C(=O)c1ccccc1)c1ccccc1 (stereo not given)
inactive: DU-145 prostate 90.1% | MDA-MB-231 breast 93.2% | SF-268 CNS 114% | SF-295 CNS 112% | SF-539 CNS 79.8% | M14 melanoma 73.3% | HT29 colon 83.6% | SNB-75 CNS 92.5% | SNB-19 CNS 105% | U251 CNS 43% | PC-3 prostate 70.5% | SK-MEL-5 melanoma 93.1% | UACC-62 melanoma 106%
active: K-562 leukemia -36% | MALME-3M melanoma -98.3% | RXF 393 renal -90.1% | UACC-257 melanoma -96.4% | HCT-15 colon -79.5% | LOX IMVI melanoma -92.7% | SK-MEL-28 melanoma -96.7%

CCOc1ccc(/C=C/[N+](=O)[O-])cc1
inactive: DU-145 prostate 99.3% | K-562 leukemia 69% | MALME-3M melanoma 106% | MDA-MB-231 breast 92.8% | RXF 393 renal 16.9% | SF-268 CNS 98.9% | SF-295 CNS 82.5% | SF-539 CNS 39% | UACC-257 melanoma 85.5% | M14 melanoma 54.5% | HCT-15 colon 51.1% | SNB-75 CNS 90.6% | SNB-19 CNS 91.2% | U251 CNS 60.1% | PC-3 prostate 77.4% | SK-MEL-5 melanoma 74.4% | UACC-62 melanoma 92.8% | LOX IMVI melanoma 62.9% | SK-MEL-28 melanoma 110%
active: HT29 colon 9.84%

CC12CCC3C(CCC4=CC(=O)CCC43CF)C1CCC2=O (stereo not given)
inactive: DU-145 prostate 116% | K-562 leukemia 93.5% | MALME-3M melanoma 94.2% | MDA-MB-231 breast 118% | RXF 393 renal 67.7% | SF-268 CNS 110% | SF-295 CNS 106% | SF-539 CNS 106% | UACC-257 melanoma 97% | M14 melanoma 103% | HCT-15 colon 106% | HT29 colon 116% | SNB-75 CNS 90.1% | SNB-19 CNS 109% | U251 CNS 111% | PC-3 prostate 97.4% | SK-MEL-5 melanoma 109% | UACC-62 melanoma 115% | LOX IMVI melanoma 96.6% | SK-MEL-28 melanoma 117%

CC[C@H](C)[C@H](NC(=O)[C@H]1CCCCN1C)C(=O)N(C)[C@H](C[C@@H](OC(C)=O)c1nc(C(=O)NC23CC(C(=O)OC)(C2)C3)cs1)C(C)C
active: DU-145 prostate -5.33% | K-562 leukemia 5.87% | SF-295 CNS 2.38% | SF-539 CNS -22% | M14 melanoma 4.22% | HCT-15 colon 6.1% | HT29 colon -9.84% | U251 CNS 6.7% | SK-MEL-5 melanoma -65.7% | LOX IMVI melanoma 4.9%
inactive: MALME-3M melanoma 67.3% | MDA-MB-231 breast 15% | RXF 393 renal 35.9% | SF-268 CNS 23.2% | UACC-257 melanoma 46.6% | SNB-75 CNS 15% | SNB-19 CNS 29% | PC-3 prostate 23.6% | UACC-62 melanoma 44.3% | SK-MEL-28 melanoma 60.8%

CC(=O)O[C@H](C[C@H](C(C)C)N(C)C(=O)[C@@H](NC(=O)[C@H]1CCCCN1C)C(C)C)c1cccc(C(=O)N[C@@H](Cc2ccccc2)C[C@H](C)C(=O)O)n1
inactive: MALME-3M melanoma 74.3% | MDA-MB-231 breast 11.8% | RXF 393 renal 34.5% | SF-268 CNS 23.1% | UACC-257 melanoma 48.4% | SNB-75 CNS 27.6% | SNB-19 CNS 22.4% | U251 CNS 10.9% | PC-3 prostate 26.4% | UACC-62 melanoma 36.3% | LOX IMVI melanoma 14.6% | SK-MEL-28 melanoma 65%
active: DU-145 prostate 0.44% | K-562 leukemia 7.66% | SF-295 CNS 5.65% | SF-539 CNS -2.97% | M14 melanoma 1.68% | HCT-15 colon 9.65% | HT29 colon 2.72% | SK-MEL-5 melanoma -39.2%

CC(=O)O[C@H](C[C@H](C(C)C)N(C)C(=O)[C@@H](NC(=O)[C@H]1CCCCN1C)C(C)C)c1nc(C(=O)N[C@@H](Cc2ccccc2)C[C@H](C)C(=O)O)c(CCOCc2ccccc2)s1
active: DU-145 prostate -9.34% | K-562 leukemia 7.14% | MDA-MB-231 breast 9.48% | SF-295 CNS -19.8% | SF-539 CNS -31.5% | M14 melanoma -29.4% | HCT-15 colon 6.72% | HT29 colon -4.51% | SNB-75 CNS 0.84% | SK-MEL-5 melanoma -40.5%
inactive: MALME-3M melanoma 23.3% | RXF 393 renal 18.3% | SF-268 CNS 11.6% | UACC-257 melanoma 54.5% | SNB-19 CNS 16% | U251 CNS 11.5% | PC-3 prostate 21.9% | UACC-62 melanoma 27.1% | LOX IMVI melanoma 11.8% | SK-MEL-28 melanoma 42%

C[C@@H]1O[C@@H](O[C@H]2C[C@@H](O)[C@]3(CO)C4C(CC[C@]3(O)C2)[C@@]2(O)CC[C@H](C3=CC(=O)OC3)[C@@]2(C)C[C@H]4O)[C@H](O)[C@H](O)[C@H]1O (stereo not given in full)
active: DU-145 prostate -94.4% | K-562 leukemia -22.4% | MALME-3M melanoma -31% | MDA-MB-231 breast -22.5% | RXF 393 renal -26.6% | SF-268 CNS -91.7% | SF-295 CNS -51.5% | SF-539 CNS -80.1% | UACC-257 melanoma -91.7% | M14 melanoma -86.2% | HCT-15 colon -74.6% | HT29 colon -85.2% | SNB-75 CNS -83.9% | SNB-19 CNS -94.6% | U251 CNS -97.3% | PC-3 prostate 6.86% | SK-MEL-5 melanoma -95.5% | UACC-62 melanoma -66.5% | LOX IMVI melanoma -88.2% | SK-MEL-28 melanoma -87.6%

COc1ccc(C(=O)c2cc(OC)c(OC)c(OC)c2)cc1OC(C)=O
active: DU-145 prostate 4.78% | SF-539 CNS 6.23% | M14 melanoma 4.11% | U251 CNS 6.47% | SK-MEL-5 melanoma -35.1%
inactive: K-562 leukemia 10.4% | MALME-3M melanoma 78% | MDA-MB-231 breast 33.8% | RXF 393 renal 49.3% | SF-268 CNS 41.9% | SF-295 CNS 15.4% | UACC-257 melanoma 55.7% | HCT-15 colon 12.7% | HT29 colon 18.8% | SNB-75 CNS 40.4% | SNB-19 CNS 28.3% | PC-3 prostate 14.1% | UACC-62 melanoma 38.9% | LOX IMVI melanoma 19.7% | SK-MEL-28 melanoma 56.6%

CCC[CH2][Sn]([CH2]CCC)([CH2]CCC)[O]c1ccc(Cl)cc1Cl
active: DU-145 prostate -99.4% | K-562 leukemia -65% | MALME-3M melanoma -61.5% | MDA-MB-231 breast -78.2% | RXF 393 renal -96.2% | SF-268 CNS -91% | SF-295 CNS -37% | SF-539 CNS -83.4% | UACC-257 melanoma -88.8% | M14 melanoma -83.9% | HCT-15 colon -62.5% | HT29 colon -52.3% | SNB-75 CNS -93.6% | SNB-19 CNS -81% | U251 CNS -74% | PC-3 prostate -70% | SK-MEL-5 melanoma -99.8% | UACC-62 melanoma -88.4% | LOX IMVI melanoma -81.4% | SK-MEL-28 melanoma -96.9%

CNC(=O)Oc1ccc2c(c1)OCO2
inactive: DU-145 prostate 108% | K-562 leukemia 90.1% | MALME-3M melanoma 104% | MDA-MB-231 breast 101% | RXF 393 renal 113% | SF-268 CNS 102% | SF-295 CNS 101% | SF-539 CNS 102% | UACC-257 melanoma 102% | M14 melanoma 107% | HCT-15 colon 101% | HT29 colon 104% | SNB-75 CNS 98.6% | SNB-19 CNS 98.9% | U251 CNS 99% | PC-3 prostate 102% | SK-MEL-5 melanoma 101% | UACC-62 melanoma 99.4% | LOX IMVI melanoma 103% | SK-MEL-28 melanoma 108%

COC(=O)[C@@H](C)C[C@H](Cc1ccccc1)NC(=O)c1csc([C@@H](C[C@H](C(C)C)N(C)C(=O)[C@H](C)NC(=O)[C@H]2CCCN2C)OC(C)=O)n1
inactive: DU-145 prostate 51.6% | K-562 leukemia 11.5% | MALME-3M melanoma 56.2% | MDA-MB-231 breast 63.6% | RXF 393 renal 21.8% | SF-268 CNS 53.9% | SF-295 CNS 31.1% | SF-539 CNS 39.9% | UACC-257 melanoma 36.4% | M14 melanoma 37.5% | HCT-15 colon 57.7% | HT29 colon 11.5% | SNB-75 CNS 30.7% | SNB-19 CNS 51% | U251 CNS 24.8% | PC-3 prostate 36.4% | SK-MEL-5 melanoma 22.3% | UACC-62 melanoma 45.6% | LOX IMVI melanoma 38.4% | SK-MEL-28 melanoma 70.1%

CC(=O)O[C@H](C[C@H](C(C)C)N(C)C(=O)[C@@H](NC(=O)[C@H]1CCCCN1C)C(C)(C)C)c1nc(C(=O)N[C@@H](Cc2ccccc2)C[C@H](C)C(=O)O)cs1
inactive: MALME-3M melanoma 66.7% | RXF 393 renal 39.5% | SF-268 CNS 24.1% | UACC-257 melanoma 47% | SNB-75 CNS 17% | SNB-19 CNS 23.4% | U251 CNS 11.1% | PC-3 prostate 25.1% | UACC-62 melanoma 26.2% | LOX IMVI melanoma 14.3% | SK-MEL-28 melanoma 52.6%
active: DU-145 prostate 0.642% | K-562 leukemia 5.51% | MDA-MB-231 breast 6.25% | SF-295 CNS -0.638% | SF-539 CNS -10.9% | M14 melanoma 3.36% | HCT-15 colon 5.59% | HT29 colon 1.32% | SK-MEL-5 melanoma -50.6%
